Results taken from the supplement of paper PMC12067093, “Discovery and optimisation of a covalent ligand for TRIM25 and its application to targeted protein ubiquitination” (Chemical Science, 2025).
Targets with the largest changes are over-represented here; the source holds about 21,000 in all.

Compound: CC1Cc2ccccc2N1C(=O)C1CCCN(C1)C(=O)CCl (mixture of isomers) [TRIM25 ligand 11 (diastereomer mixture)]
Assay: probe-labelled cysteine peptide fold change vs DMSO (competition) (log2 fold change); higher = less target engagement (more negative = stronger competition)
Settings: THP-1, incubation time: 4 h
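Also: competitive chemoproteomic profiling in live THP-1 cells with an iodoacetamide desthiobiotin (IA-DTB) probe, comparing probe-labelled peptide intensities in compound-treated cells against DMSO-treated controls.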

UniProt P48643, sequence (P48643 whole entry, looked up): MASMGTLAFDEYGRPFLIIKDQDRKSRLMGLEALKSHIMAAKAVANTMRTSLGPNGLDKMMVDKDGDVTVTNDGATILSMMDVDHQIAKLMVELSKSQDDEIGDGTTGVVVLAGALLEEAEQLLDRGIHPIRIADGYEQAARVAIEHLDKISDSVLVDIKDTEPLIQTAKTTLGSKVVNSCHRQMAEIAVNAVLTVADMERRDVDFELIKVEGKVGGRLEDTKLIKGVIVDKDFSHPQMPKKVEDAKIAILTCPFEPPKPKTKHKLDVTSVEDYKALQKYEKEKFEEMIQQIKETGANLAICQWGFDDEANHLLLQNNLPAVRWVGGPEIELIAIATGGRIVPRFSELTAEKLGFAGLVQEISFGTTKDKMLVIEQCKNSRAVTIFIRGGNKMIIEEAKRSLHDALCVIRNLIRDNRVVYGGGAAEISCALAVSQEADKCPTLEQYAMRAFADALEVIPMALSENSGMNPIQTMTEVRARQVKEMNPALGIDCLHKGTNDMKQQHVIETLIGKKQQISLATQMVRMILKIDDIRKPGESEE
UniProt P51790, sequence (P51790 whole entry): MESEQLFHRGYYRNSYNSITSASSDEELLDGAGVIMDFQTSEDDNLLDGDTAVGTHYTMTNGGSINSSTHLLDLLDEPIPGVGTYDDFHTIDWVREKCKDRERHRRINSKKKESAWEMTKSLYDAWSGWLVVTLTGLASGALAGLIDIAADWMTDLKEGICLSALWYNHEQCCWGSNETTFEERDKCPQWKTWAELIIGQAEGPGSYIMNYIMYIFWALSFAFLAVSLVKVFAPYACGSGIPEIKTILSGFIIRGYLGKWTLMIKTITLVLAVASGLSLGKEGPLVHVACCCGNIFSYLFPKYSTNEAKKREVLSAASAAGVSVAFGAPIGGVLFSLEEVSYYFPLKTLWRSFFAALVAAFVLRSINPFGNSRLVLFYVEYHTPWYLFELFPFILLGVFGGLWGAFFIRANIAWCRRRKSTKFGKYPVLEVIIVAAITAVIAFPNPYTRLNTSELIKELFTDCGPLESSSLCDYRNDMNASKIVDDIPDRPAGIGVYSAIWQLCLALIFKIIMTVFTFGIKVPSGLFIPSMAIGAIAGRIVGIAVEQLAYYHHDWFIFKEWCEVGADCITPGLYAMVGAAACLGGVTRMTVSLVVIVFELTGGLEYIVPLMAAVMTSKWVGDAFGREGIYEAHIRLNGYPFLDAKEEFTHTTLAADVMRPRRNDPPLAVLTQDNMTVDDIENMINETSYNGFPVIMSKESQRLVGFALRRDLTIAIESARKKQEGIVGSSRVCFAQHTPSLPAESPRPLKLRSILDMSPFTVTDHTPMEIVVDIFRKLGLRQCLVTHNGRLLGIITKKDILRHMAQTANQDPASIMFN
UniProt O95628, sequence (O95628 whole entry, looked up): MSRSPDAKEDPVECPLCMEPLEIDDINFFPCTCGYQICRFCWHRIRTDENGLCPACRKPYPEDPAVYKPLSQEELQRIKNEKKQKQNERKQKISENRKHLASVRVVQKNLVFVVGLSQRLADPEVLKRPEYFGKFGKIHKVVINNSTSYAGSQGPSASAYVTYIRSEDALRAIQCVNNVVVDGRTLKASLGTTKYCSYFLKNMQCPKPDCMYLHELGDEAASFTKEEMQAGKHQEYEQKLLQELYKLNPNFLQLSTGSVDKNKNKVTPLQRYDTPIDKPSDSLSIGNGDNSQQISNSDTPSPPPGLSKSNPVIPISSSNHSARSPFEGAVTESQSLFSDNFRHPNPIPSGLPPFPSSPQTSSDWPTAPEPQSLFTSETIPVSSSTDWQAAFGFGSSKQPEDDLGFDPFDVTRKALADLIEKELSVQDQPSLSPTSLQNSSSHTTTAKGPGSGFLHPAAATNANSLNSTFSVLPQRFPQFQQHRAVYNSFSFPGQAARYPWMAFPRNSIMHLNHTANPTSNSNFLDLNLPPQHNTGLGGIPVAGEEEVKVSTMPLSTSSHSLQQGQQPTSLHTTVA
UniProt Q99439, sequence (Q99439 whole entry, looked up): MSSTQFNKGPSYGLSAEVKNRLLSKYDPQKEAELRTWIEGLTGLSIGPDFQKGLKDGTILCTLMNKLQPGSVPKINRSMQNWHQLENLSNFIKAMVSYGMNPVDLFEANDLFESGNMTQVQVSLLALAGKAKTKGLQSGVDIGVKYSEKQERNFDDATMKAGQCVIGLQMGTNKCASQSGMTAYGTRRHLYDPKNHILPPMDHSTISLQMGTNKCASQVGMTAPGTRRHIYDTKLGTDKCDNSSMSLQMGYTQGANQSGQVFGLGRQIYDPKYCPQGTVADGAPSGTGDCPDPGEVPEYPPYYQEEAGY
UniProt Q8IX12, sequence (Q8IX12 whole entry, looked up): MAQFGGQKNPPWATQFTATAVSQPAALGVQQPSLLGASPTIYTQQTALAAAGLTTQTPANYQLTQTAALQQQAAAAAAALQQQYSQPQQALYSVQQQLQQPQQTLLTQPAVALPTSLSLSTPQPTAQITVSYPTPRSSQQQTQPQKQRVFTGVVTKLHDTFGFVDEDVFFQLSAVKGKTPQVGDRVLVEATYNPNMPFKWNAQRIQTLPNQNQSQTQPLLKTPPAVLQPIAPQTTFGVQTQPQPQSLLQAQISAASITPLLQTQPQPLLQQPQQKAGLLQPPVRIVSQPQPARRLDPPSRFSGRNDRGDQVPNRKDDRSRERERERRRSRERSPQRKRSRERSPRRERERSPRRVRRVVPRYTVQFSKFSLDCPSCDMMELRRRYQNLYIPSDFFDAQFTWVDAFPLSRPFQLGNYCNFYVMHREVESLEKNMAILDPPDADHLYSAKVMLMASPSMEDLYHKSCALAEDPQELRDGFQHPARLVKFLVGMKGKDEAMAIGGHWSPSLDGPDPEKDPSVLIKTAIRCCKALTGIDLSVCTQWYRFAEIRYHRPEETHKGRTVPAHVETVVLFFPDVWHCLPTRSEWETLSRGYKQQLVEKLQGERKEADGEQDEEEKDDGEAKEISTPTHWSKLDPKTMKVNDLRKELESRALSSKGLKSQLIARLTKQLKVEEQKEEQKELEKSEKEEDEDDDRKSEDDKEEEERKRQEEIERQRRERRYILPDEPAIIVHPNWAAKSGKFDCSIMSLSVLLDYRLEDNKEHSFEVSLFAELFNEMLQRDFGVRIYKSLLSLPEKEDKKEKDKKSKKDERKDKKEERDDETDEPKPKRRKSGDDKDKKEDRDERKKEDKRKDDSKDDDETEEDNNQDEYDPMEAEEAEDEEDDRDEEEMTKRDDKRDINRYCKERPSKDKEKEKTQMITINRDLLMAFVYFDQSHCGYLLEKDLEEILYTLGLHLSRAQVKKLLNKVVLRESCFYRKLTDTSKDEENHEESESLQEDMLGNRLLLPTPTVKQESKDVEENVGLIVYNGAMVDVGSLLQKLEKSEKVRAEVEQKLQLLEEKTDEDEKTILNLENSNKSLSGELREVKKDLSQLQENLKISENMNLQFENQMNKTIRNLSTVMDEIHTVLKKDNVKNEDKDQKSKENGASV
UniProt Q13555, sequence (Q13555 whole entry, looked up): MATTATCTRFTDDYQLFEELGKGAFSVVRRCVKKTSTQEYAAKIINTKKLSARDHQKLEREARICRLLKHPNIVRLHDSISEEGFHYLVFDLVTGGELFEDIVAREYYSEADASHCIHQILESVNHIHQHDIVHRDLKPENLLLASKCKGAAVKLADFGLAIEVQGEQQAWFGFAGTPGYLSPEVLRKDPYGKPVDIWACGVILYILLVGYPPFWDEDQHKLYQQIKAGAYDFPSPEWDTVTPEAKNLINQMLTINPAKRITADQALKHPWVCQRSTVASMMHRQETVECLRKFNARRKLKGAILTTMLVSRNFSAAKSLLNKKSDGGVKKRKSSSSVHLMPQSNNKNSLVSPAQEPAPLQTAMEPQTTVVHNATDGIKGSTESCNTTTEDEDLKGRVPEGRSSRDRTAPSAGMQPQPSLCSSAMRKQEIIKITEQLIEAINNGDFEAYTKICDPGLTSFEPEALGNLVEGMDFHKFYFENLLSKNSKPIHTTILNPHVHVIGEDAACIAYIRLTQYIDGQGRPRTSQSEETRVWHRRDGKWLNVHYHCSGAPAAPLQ
UniProt Q14790, sequence (Q14790 whole entry, looked up): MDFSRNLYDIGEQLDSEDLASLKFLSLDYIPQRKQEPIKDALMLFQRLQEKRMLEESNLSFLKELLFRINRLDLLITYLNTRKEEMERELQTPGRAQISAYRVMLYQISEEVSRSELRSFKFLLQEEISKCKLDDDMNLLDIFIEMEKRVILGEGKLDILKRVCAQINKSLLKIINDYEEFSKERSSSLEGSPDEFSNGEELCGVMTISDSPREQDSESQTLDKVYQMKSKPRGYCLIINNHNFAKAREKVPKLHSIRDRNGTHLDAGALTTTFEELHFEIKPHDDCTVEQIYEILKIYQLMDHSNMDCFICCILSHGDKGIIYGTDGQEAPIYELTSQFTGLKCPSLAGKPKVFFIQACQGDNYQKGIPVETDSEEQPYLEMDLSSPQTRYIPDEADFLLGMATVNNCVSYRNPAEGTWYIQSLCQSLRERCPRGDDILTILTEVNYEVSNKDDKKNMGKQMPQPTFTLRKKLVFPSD
UniProt Q9H9Q2, sequence (Q9H9Q2 whole entry, looked up): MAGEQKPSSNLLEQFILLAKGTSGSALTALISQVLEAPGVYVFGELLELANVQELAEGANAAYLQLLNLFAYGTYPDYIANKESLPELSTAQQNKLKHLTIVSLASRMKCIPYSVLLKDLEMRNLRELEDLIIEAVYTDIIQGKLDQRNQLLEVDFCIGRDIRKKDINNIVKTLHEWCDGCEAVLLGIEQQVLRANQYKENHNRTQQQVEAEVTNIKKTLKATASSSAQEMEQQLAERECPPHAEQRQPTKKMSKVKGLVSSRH
UniProt Q9UFF9, sequence (Q9UFF9 whole entry): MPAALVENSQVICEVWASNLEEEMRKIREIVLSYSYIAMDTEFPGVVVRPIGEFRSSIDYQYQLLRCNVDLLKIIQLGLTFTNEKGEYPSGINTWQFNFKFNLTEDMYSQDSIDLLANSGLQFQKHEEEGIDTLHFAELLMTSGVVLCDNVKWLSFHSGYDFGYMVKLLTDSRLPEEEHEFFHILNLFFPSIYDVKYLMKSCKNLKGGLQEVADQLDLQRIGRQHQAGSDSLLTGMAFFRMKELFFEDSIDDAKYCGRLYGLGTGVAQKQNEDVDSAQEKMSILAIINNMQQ

Target	probe-labelled cysteine peptide fold change (10 µM)	probe-labelled cysteine peptide fold change (50 µM)
CCNK_O75909_99_YVTGACCLFLAGK (UniProt O75909)	0.1	0.32
CFL1_P23528_139_KLTGIKHELQANCYEEVK (UniProt P23528)	-0.632	-0.503
COPA_P53621_1148_KILSACEK (UniProt P53621)	-0.616	-0.459
CDYL_Q9Y232_571_MELEQANERECEVLK (UniProt Q9Y232)	-0.0968	-0.0996
CNN2_Q99439_61_DGTILCTLMNK (UniProt Q99439)	0.00655	0.0892
BZW2_Q9Y6E2_97_MTNHCVFSANEDHETIR (UniProt Q9Y6E2)	0.0541	-0.0628
CLCN3_P51790_733_VCFAQHTPSLPAESPRPLK (UniProt P51790)	0.0602	0.0245
CNOT4_O95628_175_AIQCVNNVVVDGR (UniProt O95628)	0.0992	0.172
CCT5_P48643_181_VVNSCHR (UniProt P48643)	0.109	0.0213
BTBD2_Q9BX70_241_LFDEPQLASLCLENIDK (UniProt Q9BX70)	0.22	0.0147
CHKB_Q9Y259_85_CSLPDHLPSVGEEPREVLLR (UniProt Q9Y259)	-0.301	-0.0104
CNOT8_Q9UFF9_148_HEEEGIDTLHFAELLMTSGVVLCDNVK (UniProt Q9UFF9)	0.648	0.338
CAMK2G_Q13555_7_ATTATCTR (UniProt Q13555)	0.042	-0.225
CCAR1_Q8IX12_937_DLLMAFVYFDQSHCGYLLEK (UniProt Q8IX12)	0.653	0.739
COPS7B_Q9H9Q2_157_NQLLEVDFCIGR (UniProt Q9H9Q2)	-0.0213	-0.0864
COG3_Q96JB2_363_ELLLGPSIACTVAELTSQNNRDHCALVR (UniProt Q96JB2)	-0.436	0.793
CASP8_Q14790_345_CPSLAGKPK (UniProt Q14790)	-0.0611	-0.0798
